Screening results (PubChem BioAssay)
MazF activator = activators of E. coli MazEF toxin-antitoxin RNase, primary screen, biochemical, fluorescence, uHTS; Endoribonuclease toxin MazF (Escherichia coli (strain K12)), P0AE70; FAM/BHQ RNA-DNA oligo cleavage fluorescence, 5 h; activation, % at 20 µM; 350,000 tested, 0.32% active; AID 504720, 2011; in the data active means activation above about 50%
Target sequence (P0AE70 whole entry, looked up): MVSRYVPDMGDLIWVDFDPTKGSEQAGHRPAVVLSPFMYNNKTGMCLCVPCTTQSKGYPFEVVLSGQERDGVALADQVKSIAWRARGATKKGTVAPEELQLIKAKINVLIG
SARS 3CLpro inh-1 = SARS-CoV 3CLpro protease inhibitors, primary screen, biochemical, quenched FRET; Replicase polyprotein 1ab (Severe acute respiratory syndrome coronavirus), P0C6X7; recombinant SARS-CoV 3CLpro, quenched FRET peptide cleavage; inhibition, % at 6 µM; 290,000 tested, 0.14% active; AID 1706, 2009; in the data active means inhibition above about 12%
SSB-PriA inh = inhibitors of Klebsiella pneumoniae PriA binding to SSB C-terminal tail, primary screen, biochemical, AlphaScreen; PriA–SSB C-terminal tail interaction (Klebsiella pneumoniae); AlphaScreen SSBct-PriA binding, biotinylated peptide; inhibition, % at 33 µM; 430,000 tested, 0.6% active; AID 1272365, 2023; in the data active means inhibition mostly above about 37%, no sharp cut-off; inactive means mostly below about 20%;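 further: plate controls were negative control peptide for no effect and reference peptide for full effect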
Y pestis TopoI = Yersinia pestis topoisomerase I inhibitors, primary screen, biochemical, cleavage product accumulation, plate reader, single point | DNA topoisomerase I (Yersinia pestis CO92) | Y. pestis Topo-I cleavage product accumulation | activity, % at 10 µM | 360,000 tested, 0.064% active | AID 504884, 2011; in the data active means activity above about 50%, passing the limit was not always enough
SARS 3CLpro inh-2 = confirmation of SARS coronavirus 3C-like protease inhibitors, retest, confirmation, biochemical. shares compounds with SARS 3CLpro inh-1. QFRET protease activity assay, 3CLpro. inhibition, % at 6 µM. 380 tested, 36% active. AID 1879, 2009; in the data active means inhibition above about 13%
An asterisk follows results filed as active. In the library only some 0.9% were active in any assay of this set; here they are far more common.

How did O=C(NN1C(=O)/C(=C/c2ccc(O)cc2)SC1=S)c1ccccc1O do in these assays?
MazF activator: -514; SARS 3CLpro inh-1: 13*; SSB-PriA inh: -8; Y pestis TopoI: -3; SARS 3CLpro inh-2: -2

What do the screens show for `Nc1cc2nn(-c3ccccc3)nc2cc1Cl`?
MazF activator: -4; SARS 3CLpro inh-1: 12*; SSB-PriA inh: -5; Y pestis TopoI: -1; SARS 3CLpro inh-2: -4

Results for COC(=O)C1CCN(C(=O)c2csc(Nc3ccc(S(C)(=O)=O)cc3)n2)CC1 ?
SSB-PriA inh: -6

What do the screens show for `COc1ccc(OC)c(NC(=O)Cn2c(C)cc(C)c(S(=O)(=O)c3ccc(C)c(C)c3)c2=O)c1`?
SSB-PriA inh: -4

Results for COc1cc(NC(=O)C2CC(c3cccc(Br)c3)=NO2)cc(OC)c1OC (configuration not stated) ?
MazF activator: -4; SARS 3CLpro inh-1: 13*; SSB-PriA inh: -9; Y pestis TopoI: -1; SARS 3CLpro inh-2: 2

What do the screens show for `CC(C)c1ccc(N(C(=O)c2csnn2)C(C(=O)NC2CCCC2)c2cccnc2)cc1` (configuration not stated)?
MazF activator: 8; SARS 3CLpro inh-1: 15*; SSB-PriA inh: 0; Y pestis TopoI: 13; SARS 3CLpro inh-2: 20*

What do the screens show for `CC(NC(=O)CCl)c1ccc(Cl)c(Cl)c1` (configuration not stated)?
MazF activator: -12; SARS 3CLpro inh-1: 20*; SSB-PriA inh: -11; Y pestis TopoI: 0; SARS 3CLpro inh-2: 40*

What do the screens show for `O=C(CCc1nc2sc3c(c2c(=O)[nH]1)CCCCC3)Nc1ccc(Oc2ccccc2)cc1`?
SSB-PriA inh: -7

How did Cc1ccc(CN2CCCN(Cc3ccc(C)cc3)S2(=O)=O)cc1 do in these assays?
MazF activator: -8; SARS 3CLpro inh-1: 7; SSB-PriA inh: 5; Y pestis TopoI: 5

How did O=C(CNC(=O)c1ccc(S(=O)(=O)N2CCCC2)cc1)N/N=C/c1ccc(Cl)cc1Cl do in these assays?
MazF activator: 74*; SARS 3CLpro inh-1: 1; Y pestis TopoI: 29

How did O=C1CC(N2CCN(C/C=C/c3ccccc3)CC2)C(=O)N1Cc1cccs1 (configuration not stated) do in these assays?
MazF activator: 4; SARS 3CLpro inh-1: 16*; SSB-PriA inh: -2; Y pestis TopoI: 12; SARS 3CLpro inh-2: -2

How did CN(C1CCCCC1)S(=O)(=O)c1ccc(C(=O)Nc2nc(-c3ccccn3)cs2)cc1 do in these assays?
SSB-PriA inh: 14

Results for Cc1ccc2c(c1)c1nc3ccccc3nc1n2CCCN1C(=O)c2ccccc2C1=O ?
SSB-PriA inh: 1

How did CC(C)CC(=O)NC(c1ccccc1Cl)c1c(O)ccc2ccccc12 (configuration not stated) do in these assays?
MazF activator: 8; SARS 3CLpro inh-1: 13*; SSB-PriA inh: 4; Y pestis TopoI: -7; SARS 3CLpro inh-2: 2

How did CS(=O)(=O)N1Cc2cncnc2C1 do in these assays?
SSB-PriA inh: -21

Results for O=C(NCCc1ccccc1)C(=O)NCC1OCCN1S(=O)(=O)c1ccc2c(c1)OCCO2 (configuration not stated) ?
MazF activator: 4; SARS 3CLpro inh-1: 15*; SSB-PriA inh: -4; Y pestis TopoI: 26; SARS 3CLpro inh-2: 0

Results for NC(=O)CSc1nc2[nH]ncc2c(=O)n1-c1ccccc1 ?
SSB-PriA inh: -2

Results for CSC1=N/C(=C\c2ccc(C)s2)C(=O)S1 ?
MazF activator: 532*; SARS 3CLpro inh-1: 1; SSB-PriA inh: 16; Y pestis TopoI: -2

How did CC(C)Oc1ccc(/C=N/NC(=O)c2nnn(-c3nonc3N)c2CN(C)c2ccccc2)cc1 do in these assays?
MazF activator: 4; SARS 3CLpro inh-1: 14*; Y pestis TopoI: 14; SARS 3CLpro inh-2: 5

Results for COC(=O)c1ccc(NC(=O)c2ccc(NC(=O)c3ccco3)cc2)cc1 ?
MazF activator: -133; SARS 3CLpro inh-1: 13*; SSB-PriA inh: 5; Y pestis TopoI: 17; SARS 3CLpro inh-2: -1

Results for COc1cnc(-c2ccccn2)nc1Oc1cccc(C(F)(F)F)c1 ?
SARS 3CLpro inh-1: -3; Y pestis TopoI: 15

How did COc1cccc(NC(=O)NCC(c2ccc3c(c2)CCN3C)N2CCCCC2)c1OC (configuration not stated) do in these assays?
SSB-PriA inh: 21

What do the screens show for `O=C(CNC(=O)c1ccc(S(=O)(=O)N2CCCC2)cc1)N/N=C\c1ccc(Cl)cc1Cl`?
SSB-PriA inh: -18

Results for O=C(C[C@@H]1C/C=C/CCCC(=O)OC[C@@H]2CCCN2C1=O)N[C@@H](CO)Cc1ccccc1 ?
SSB-PriA inh: -3

Results for CCOC(=O)c1c(C)oc2c1c1c(c3ccccc32)OCN(Cc2ccccn2)C1 ?
MazF activator: -16; SARS 3CLpro inh-1: 13*; SSB-PriA inh: 57*; Y pestis TopoI: -5; SARS 3CLpro inh-2: -3

Results for COc1ccc(OC)c(C2C3CN(C(C)C)CC=C3C(C#N)=C(N)C2(C#N)C#N)c1 (configuration not stated) ?
MazF activator: 8; SARS 3CLpro inh-1: -4; SSB-PriA inh: 22; Y pestis TopoI: -7

Results for O=C(Nc1nc(-c2ccccn2)cs1)c1ccccc1 ?
SSB-PriA inh: 101*

Results for Cn1c(C2CCCN(S(C)(=O)=O)C2)nn(CC(=O)NCc2ccc3c(c2)OCO3)c1=O (configuration not stated) ?
SSB-PriA inh: -16

What do the screens show for `O=C(Oc1cccnc1)c1ccccc1[N+](=O)[O-]`?
MazF activator: 9; SARS 3CLpro inh-1: 20*; SSB-PriA inh: 0; Y pestis TopoI: -7; SARS 3CLpro inh-2: 51*

What do the screens show for `CC(C)C[C@H](NC(=O)c1nc[nH]c1C(=O)NCc1ccc(CNC(=O)OC(C)(C)C)cc1)C(=O)OC(C)(C)C`?
MazF activator: 7; SARS 3CLpro inh-1: 14*; SSB-PriA inh: 1; Y pestis TopoI: 3; SARS 3CLpro inh-2: 13*
